# Results: the supplement of paper PMC12067093, “Discovery and optimisation of a covalent ligand for TRIM25 and its application to targeted protein ubiquitination” (Chemical Science, 2025)
# Targets with the largest changes are over-represented here; the source holds about 21,000 in all.
# Compound: Cc1cc(ccc1-c1ccccc1)C(=O)N1CCCN(CC1)C(=O)CCl [compound 10]
# Experiment: probe-labelled cysteine peptide fold change vs DMSO (competition) (log2 fold change); higher = less target engagement (more negative = stronger competition)
# Conditions: THP-1, incubation time: 4 h
# 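Further: competitive profiling in live THP-1 cells: cysteine peptides tagged with an iodoacetamide desthiobiotin (IA-DTB) probe, intensity after compound treatment relative to DMSO-treated cells.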
# Sequence of UniProt P17812 (P17812 whole entry, looked up): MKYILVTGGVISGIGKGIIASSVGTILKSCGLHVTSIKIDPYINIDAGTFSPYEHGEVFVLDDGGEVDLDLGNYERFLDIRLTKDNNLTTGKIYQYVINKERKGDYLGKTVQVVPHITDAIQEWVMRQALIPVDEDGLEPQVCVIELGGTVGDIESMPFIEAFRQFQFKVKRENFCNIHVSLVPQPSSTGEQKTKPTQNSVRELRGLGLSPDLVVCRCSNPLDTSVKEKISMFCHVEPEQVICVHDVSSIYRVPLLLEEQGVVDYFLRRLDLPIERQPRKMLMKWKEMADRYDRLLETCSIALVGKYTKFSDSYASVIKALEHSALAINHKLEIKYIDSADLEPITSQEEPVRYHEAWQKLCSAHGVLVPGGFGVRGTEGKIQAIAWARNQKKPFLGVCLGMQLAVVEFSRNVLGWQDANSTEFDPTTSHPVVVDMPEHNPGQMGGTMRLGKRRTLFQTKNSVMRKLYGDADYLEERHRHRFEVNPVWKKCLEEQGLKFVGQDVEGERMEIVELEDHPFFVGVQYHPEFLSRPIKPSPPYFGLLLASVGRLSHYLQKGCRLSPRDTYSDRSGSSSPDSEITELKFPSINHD
# Sequence of UniProt P29762 (P29762 whole entry, looked up): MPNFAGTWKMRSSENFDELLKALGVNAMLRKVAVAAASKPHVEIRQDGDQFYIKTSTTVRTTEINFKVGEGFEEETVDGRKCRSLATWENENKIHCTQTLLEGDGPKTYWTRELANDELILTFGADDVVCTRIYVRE
# Sequence of UniProt O00571 (O00571 whole entry, looked up): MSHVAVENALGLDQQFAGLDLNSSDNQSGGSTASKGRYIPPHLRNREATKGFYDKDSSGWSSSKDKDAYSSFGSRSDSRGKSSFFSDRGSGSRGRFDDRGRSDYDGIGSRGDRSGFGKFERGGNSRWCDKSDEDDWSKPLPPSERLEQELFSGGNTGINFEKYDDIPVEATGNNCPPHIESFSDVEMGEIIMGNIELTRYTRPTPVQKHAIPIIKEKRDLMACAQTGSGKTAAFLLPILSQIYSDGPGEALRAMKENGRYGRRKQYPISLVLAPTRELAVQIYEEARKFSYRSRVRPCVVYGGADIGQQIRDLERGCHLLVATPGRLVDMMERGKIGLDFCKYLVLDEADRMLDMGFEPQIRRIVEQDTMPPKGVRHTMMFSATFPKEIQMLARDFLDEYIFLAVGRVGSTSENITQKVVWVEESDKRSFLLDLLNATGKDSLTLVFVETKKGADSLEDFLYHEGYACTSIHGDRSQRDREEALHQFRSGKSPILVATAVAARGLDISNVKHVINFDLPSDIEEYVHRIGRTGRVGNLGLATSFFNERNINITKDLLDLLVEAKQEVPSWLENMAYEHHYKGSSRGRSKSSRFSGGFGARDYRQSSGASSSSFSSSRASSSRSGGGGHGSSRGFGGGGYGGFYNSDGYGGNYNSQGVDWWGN
# Sequence of UniProt Q5T6F0 (Q5T6F0 whole entry, looked up): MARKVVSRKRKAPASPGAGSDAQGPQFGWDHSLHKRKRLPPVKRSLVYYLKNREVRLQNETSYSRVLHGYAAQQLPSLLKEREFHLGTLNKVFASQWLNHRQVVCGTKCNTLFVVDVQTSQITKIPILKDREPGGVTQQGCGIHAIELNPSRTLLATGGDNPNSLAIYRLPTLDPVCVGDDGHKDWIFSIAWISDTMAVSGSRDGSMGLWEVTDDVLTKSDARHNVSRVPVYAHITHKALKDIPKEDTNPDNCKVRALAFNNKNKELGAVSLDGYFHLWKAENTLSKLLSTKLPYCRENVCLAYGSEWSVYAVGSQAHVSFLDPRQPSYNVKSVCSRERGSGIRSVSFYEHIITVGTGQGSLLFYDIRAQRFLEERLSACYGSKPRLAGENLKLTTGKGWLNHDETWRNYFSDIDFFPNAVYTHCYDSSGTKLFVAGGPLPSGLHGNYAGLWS
# Sequence of UniProt O95628 (O95628 whole entry, looked up): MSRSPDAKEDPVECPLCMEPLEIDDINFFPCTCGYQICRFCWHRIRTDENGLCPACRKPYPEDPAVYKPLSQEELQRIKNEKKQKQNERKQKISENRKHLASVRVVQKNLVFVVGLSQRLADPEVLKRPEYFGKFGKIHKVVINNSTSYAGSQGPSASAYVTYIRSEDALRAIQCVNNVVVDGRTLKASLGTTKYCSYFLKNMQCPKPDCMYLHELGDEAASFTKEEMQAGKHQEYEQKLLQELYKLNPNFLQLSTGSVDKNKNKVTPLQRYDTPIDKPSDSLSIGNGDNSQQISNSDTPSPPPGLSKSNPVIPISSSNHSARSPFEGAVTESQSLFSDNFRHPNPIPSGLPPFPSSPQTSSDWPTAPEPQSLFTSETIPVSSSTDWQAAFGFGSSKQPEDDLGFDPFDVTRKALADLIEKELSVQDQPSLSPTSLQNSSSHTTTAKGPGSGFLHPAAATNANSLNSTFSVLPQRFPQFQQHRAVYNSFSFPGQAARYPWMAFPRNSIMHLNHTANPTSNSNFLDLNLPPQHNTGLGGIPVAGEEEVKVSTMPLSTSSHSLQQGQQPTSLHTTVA
# Sequence of UniProt P53618 (P53618 whole entry, looked up): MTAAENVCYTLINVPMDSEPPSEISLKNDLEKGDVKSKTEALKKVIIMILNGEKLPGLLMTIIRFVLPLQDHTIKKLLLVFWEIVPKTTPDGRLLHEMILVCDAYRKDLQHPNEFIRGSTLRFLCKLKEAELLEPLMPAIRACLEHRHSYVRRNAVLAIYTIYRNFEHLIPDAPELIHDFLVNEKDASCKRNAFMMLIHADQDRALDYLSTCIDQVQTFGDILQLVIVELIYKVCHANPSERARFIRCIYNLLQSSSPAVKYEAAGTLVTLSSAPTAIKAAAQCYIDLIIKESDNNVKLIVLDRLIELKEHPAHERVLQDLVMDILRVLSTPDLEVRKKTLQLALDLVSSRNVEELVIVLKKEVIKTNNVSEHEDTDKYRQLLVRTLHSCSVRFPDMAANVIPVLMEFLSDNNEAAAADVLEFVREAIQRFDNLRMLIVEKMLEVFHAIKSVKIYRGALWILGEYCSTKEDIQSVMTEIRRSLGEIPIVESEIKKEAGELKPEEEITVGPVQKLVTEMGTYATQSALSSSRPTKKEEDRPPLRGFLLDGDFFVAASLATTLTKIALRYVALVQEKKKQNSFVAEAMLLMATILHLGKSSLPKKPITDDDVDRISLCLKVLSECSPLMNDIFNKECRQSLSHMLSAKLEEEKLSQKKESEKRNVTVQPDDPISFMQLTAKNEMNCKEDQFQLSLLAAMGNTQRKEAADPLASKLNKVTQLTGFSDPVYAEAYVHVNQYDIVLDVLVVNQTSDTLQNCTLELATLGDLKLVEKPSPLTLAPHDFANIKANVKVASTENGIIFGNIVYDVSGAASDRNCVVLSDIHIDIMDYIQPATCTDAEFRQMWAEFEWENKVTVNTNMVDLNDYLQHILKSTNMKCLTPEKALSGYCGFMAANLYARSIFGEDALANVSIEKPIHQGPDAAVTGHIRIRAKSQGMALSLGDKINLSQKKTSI
# Sequence of UniProt Q96GQ7 (Q96GQ7 whole entry, looked up): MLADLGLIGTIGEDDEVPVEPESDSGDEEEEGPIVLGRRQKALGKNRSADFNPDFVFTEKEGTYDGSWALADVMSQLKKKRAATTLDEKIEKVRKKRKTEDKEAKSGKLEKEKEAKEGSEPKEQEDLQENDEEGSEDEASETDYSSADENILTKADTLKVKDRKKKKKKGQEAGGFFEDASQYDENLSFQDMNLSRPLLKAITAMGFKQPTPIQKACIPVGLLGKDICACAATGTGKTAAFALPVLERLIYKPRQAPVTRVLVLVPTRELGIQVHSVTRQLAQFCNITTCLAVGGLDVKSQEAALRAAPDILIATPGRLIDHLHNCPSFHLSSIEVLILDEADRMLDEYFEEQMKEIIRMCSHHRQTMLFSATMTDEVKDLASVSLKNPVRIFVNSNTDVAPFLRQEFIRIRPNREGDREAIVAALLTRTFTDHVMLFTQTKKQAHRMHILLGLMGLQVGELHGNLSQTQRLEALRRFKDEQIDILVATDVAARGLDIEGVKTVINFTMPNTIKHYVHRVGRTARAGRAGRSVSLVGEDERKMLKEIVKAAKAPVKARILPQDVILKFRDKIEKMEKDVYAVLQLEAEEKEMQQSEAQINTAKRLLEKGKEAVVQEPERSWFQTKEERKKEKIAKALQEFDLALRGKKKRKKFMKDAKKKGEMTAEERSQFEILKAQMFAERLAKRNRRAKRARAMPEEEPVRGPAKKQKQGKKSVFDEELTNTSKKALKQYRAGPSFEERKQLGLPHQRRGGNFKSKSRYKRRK
# Sequence of UniProt Q9UBR2 (Q9UBR2 whole entry, looked up): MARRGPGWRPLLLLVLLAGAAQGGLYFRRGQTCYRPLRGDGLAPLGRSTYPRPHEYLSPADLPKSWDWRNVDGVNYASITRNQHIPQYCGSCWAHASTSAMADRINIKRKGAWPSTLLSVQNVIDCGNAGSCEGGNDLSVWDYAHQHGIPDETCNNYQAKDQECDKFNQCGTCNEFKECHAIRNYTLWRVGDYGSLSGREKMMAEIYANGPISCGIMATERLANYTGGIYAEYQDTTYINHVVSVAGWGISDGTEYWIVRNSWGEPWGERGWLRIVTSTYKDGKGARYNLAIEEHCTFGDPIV
# Sequence of UniProt P21964 (P21964 whole entry, looked up): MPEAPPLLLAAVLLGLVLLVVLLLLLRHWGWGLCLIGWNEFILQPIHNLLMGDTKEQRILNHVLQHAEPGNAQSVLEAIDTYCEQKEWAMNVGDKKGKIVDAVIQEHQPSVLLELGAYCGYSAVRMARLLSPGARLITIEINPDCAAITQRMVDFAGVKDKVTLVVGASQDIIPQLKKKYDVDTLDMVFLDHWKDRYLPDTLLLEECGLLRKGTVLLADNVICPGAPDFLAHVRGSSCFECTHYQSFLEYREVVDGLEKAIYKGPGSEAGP
# Sequence of UniProt Q96BR5 (Q96BR5 whole entry, looked up): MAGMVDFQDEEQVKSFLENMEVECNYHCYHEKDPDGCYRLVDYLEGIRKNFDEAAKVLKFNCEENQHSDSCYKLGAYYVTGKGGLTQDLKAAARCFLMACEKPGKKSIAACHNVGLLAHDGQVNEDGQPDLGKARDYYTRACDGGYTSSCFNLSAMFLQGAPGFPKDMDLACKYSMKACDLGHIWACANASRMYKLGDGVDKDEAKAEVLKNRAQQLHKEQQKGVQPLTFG
Target,probe-labelled cysteine peptide fold change (10 µM),probe-labelled cysteine peptide fold change (50 µM)
CRELD2_Q6UXH1_120_SEYPDLFEWFCVK (UniProt Q6UXH1),0.199,-0.0635
CMTM3_Q96MX0_38_AFLCSLK (UniProt Q96MX0),-0.91,-3.05
CNOT4_O95628_175_AIQCVNNVVVDGR (UniProt O95628),-0.0308,-0.303
CRYZL1_O95825_302_YLCILK (UniProt O95825),-0.195,-0.442
DGLUCY_Q7Z3D6-2_165_TTVPCVTHAGFCCPLVVTMRPIPK (UniProt Q7Z3D6),0.017,-0.4
DNAJC7_Q99615_175_ALEFAPACHR (UniProt Q99615),-0.118,-0.577
DCAF6_Q58WW2_513_GIGSHCK (UniProt Q58WW2),-0.205,-0.361
COQ8B_Q96D53_508_AHIACR (UniProt Q96D53),-0.221,-1.08
CTNNB1_P35222_520_NLALCPANHAPLR (UniProt P35222),-0.273,1.23
CORO1A_P31146_332_GLEVNKCEIAR (UniProt P31146),-0.447,-1.1
CPSF1_Q10570_1102_IELQEWEHVTCMK (UniProt Q10570),0.0314,-0.201
DMXL2_Q8TDJ6_1897_VGCPVLALEVLSK (UniProt Q8TDJ6),0.0214,-0.0631
COX17_Q14061_23+24_KPLKPCCACPETK (UniProt Q14061),-0.321,-2.25
DNM1L_O00429_446_IIQHCSNYSTQELLR (UniProt O00429),-0.165,-0.0631
DDX5_P17844_191_ELAQQVQQVAAEYCR (UniProt P17844),0.115,-0.161
CXXC1_Q9P0U4_38_KPDINCFMIGCDNCNEWFHGDCIR (UniProt Q9P0U4),0.0402,-1.06
CSE1L_P55060_61_VCASVTFK (UniProt P55060),-0.071,0.0214
DENND3_A2RUS2_801_TECDLWHLMVK (UniProt A2RUS2),-0.103,-0.116
COL15A1_P39059_965_GAIFPIPVRPHCK (UniProt P39059),-0.0948,0.0369
DCXR_Q7Z4W1_58_ECPGIEPVCVDLGDWEATER (UniProt Q7Z4W1),0.125,0.231
CSRP1_P21291_25_TVYFAEEVQCEGNSFHK (UniProt P21291),2.29e-05,-0.0826

Target,probe-labelled cysteine peptide fold change (10 µM),probe-labelled cysteine peptide fold change (50 µM)
DCAF12L1_Q5VU92_150_LAQDQQGCGIHAIELNPSK (UniProt Q5VU92),-0.214,-0.239
DNMT1_P26358_353+356_CIQCGQYLDDPDLK (UniProt P26358),0.138,-0.0723
CUL9_Q8IWT3_76_AEHILMWLSAPEVYANCPGLLGER (UniProt Q8IWT3),0.0237,-0.0123
CTNND1_O60716_618_YQEAAPNVANNTGPHAASCFGAK (UniProt O60716),-0.274,-0.78
DGKE_P52429_167_TVHDECMK (UniProt P52429),-0.082,-0.168
DCP2_Q8IU60_391_KLQDNFETDAVYDLPSSSEDQLLEHAEGQPVACNGHCK (UniProt Q8IU60),-0.353,-1.7
COPG1_Q9Y678_440_ETGLSHLCEFIEDCEFTVLATR (UniProt Q9Y678),0.0873,0.125
DDX3X_O00571_128_WCDKSDEDDWSK (UniProt O00571),-0.303,-1.35
CRYL1_Q9Y2S2_125_VILSSSTSCLMPSK (UniProt Q9Y2S2),-0.0791,-0.537
DENND6A_Q8IWF6_130_VSLHCLLDQFDK (UniProt Q8IWF6),0.295,1.1
COPE_O14579_212_CSPTLLLLNGQAACHMAQGR (UniProt O14579),0.0619,0.054
DDX27_Q96GQ7_248_ACIPVGLLGK (UniProt Q96GQ7),0.238,-0.122
DDX17_Q92841_319_CTYLVLDEADRMLDMGFEPQIR (UniProt Q92841),0.023,-0.374
CRABP1_P29762_130_ELANDELILTFGADDVVCTR (UniProt P29762),0.082,0.307
CNN2_Q99439_215_CASQVGMTAPGTR (UniProt Q99439),-0.0958,-0.449
DCAF12_Q5T6F0_253_EDTNPDNCK (UniProt Q5T6F0),-0.303,-0.538
CRIP1_P50238_56_TLTSGGHAEHEGKPYCNHPCYAAMFGPK (UniProt P50238),-0.447,-1.41
CROT_Q9UKG9_166_MLFSTCK (UniProt Q9UKG9),-0.0518,-0.0687
CORO7_P57737_790_TECDVREVELMR (UniProt P57737),-0.178,-0.995
COPA_P53621_1169_NPTDAYQLNYDMHNPFDICAASYR (UniProt P53621),0.178,0.397
DHX30_Q7L2E3_346_RPCTIQVPEPILR (UniProt Q7L2E3),-0.647,-1.7

Target,probe-labelled cysteine peptide fold change (10 µM),probe-labelled cysteine peptide fold change (50 µM)
DDX24_Q9GZR7_570_IHCETDEK (UniProt Q9GZR7),-0.15,0.261
CSE1L_P55060_344_NLFEDQNTLTSICEK (UniProt P55060),-0.186,-0.107
COA7_Q96BR5_187_ACDLGHIWACANASR (UniProt Q96BR5),0.0578,0.0556
DKC1_O60832_74_TTHYTPLACGSNPLKR (UniProt O60832),-0.0751,-0.244
DENND4A_Q7Z401_35_PLEEEIHFNDACHK (UniProt Q7Z401),-0.0984,-0.131
DCLRE1C_Q96SD1_34_AYFLSHCHK (UniProt Q96SD1),-0.0775,-0.167
COLGALT1_Q8NBJ5_283_QAEVQMYVCNK (UniProt Q8NBJ5),0.265,0.751
CRIP2_P52943_150_DWHRPCLR (UniProt P52943),0.923,1.04
CTNNB1_P35222_466_AGDREDITEPAICALR (UniProt P35222),0.16,1.07
CROT_Q9UKG9_584_SCPETDAEK (UniProt Q9UKG9),-0.0249,0.181
COPB1_P53618_248_CIYNLLQSSSPAVKYEAAGTLVTLSSAPTAIK (UniProt P53618),0.0928,0.0416
CSRP1_P21291_167_GLESTTLADKDGEIYCK (UniProt P21291),-0.0814,-1.06
DIP2A_Q14689_6_GCPLEAAPLPAEVR (UniProt Q14689),-0.41,-2.19
DHX16_O60231_932_VEVGLSSCQGDYIR (UniProt O60231),-0.184,0.119
DDX5_P17844_170_TLSYLLPAIVHINHQPFLERGDGPICLVLAPTR (UniProt P17844),0.236,0.565
DIAPH3_Q9NSV4_663_IRPHEMTENCFWIK (UniProt Q9NSV4),-0.0626,-0.468
CTR9_Q6PD62_196_TNPGCPAEVR (UniProt Q6PD62),-0.0165,-0.0939
CTSZ_Q9UBR2_164_DQECDK (UniProt Q9UBR2),-0.0913,-0.207
DHX57_Q6P158_644_LLYCTTGVLLR<|>DHX29_Q7Z478_678_LLYCTTGVLLR (UniProt Q7Z478+Q6P158),-0.0914,0.172
CORO1B_Q9BR76_25_NDQCYEDIR (UniProt Q9BR76),-0.0464,-0.0083
DCAF13_Q9NV06_215_FNPIETFLLGSCASDR (UniProt Q9NV06),0.105,-0.0461

Target,probe-labelled cysteine peptide fold change (10 µM),probe-labelled cysteine peptide fold change (50 µM)
DDX5_P17844_200_STCIYGGAPK (UniProt P17844),-0.0442,-0.0153
CRTAP_O75718_273_DFYLSIADHYVEVLECK (UniProt O75718),-0.146,1.08
DDHD2_O94830_470_ESEFCSSSNTR (UniProt O94830),-0.28,-0.538
DHX9_Q08211_777_VRPGFCFHLCSR (UniProt Q08211),-0.231,-0.0284
CNBP_P62633_150_CGETGHVAINCSK (UniProt P62633),-0.103,0.0483
DDX55_Q8NHQ9_161_AEGLDLASCVR (UniProt Q8NHQ9),0.187,0.31
DIAPH1_O60610_1227_KAGCAVTSLLASELTK (UniProt O60610),-0.218,-1.27
DDX20_Q9UHI6_98_CGLDLIVQAK (UniProt Q9UHI6),-0.0986,-0.579
CTNNA1_P35221_461_MSASQLEALCPQVINAALALAAK (UniProt P35221),0.108,0.332
DLGAP5_Q15398_129_YRPDMPCFLLSNQNAVK (UniProt Q15398),-0.0877,-1.31
DDX39A_O00148_62_AIVDCGFEHPSEVQHECIPQAILGMDVLCQAK (UniProt O00148),0.144,0.0705
COMT_P21964_241_GSSCFECTHYQSFLEYR (UniProt P21964),0.0648,-0.0597
CRIP1_P50238_52+56_PYCNHPCYAAMFGPK (UniProt P50238),0.0432,-0.424
CUL7_Q14999_952_CQQGGIDTR (UniProt Q14999),-0.417,-0.0198
CTPS1_P17812_30_SCGLHVTSIK (UniProt P17812),0.14,0.147
DDAH2_O95865_220_AMAVLTDHPYASLTLPDDAAADCLFLRPGLPGVPPFLLHR (UniProt O95865),0.061,0.0115
DDAH2_O95865_11_CSHALIR (UniProt O95865),0.0326,0.0102
CTDP1_Q9Y5B0_277_ILSRDECIDPFSK (UniProt Q9Y5B0),-0.0626,-0.31
DDX18_Q9NVP1_407_ANATVDGLEQGYVVCPSEK (UniProt Q9NVP1),-0.401,0.698
DENND4B_O75064_652_HAALEFFDSCVEK (UniProt O75064),0.0262,0.235
DHX9_Q08211_608+612_KDKDDDGGEDDDANCNLICGDEYGPETR (UniProt Q08211),-0.761,-0.243
